Among all 5,500 compounds or so, about 2,000 (36%) were called active. Another 18% or so got no clear call; they are omitted. Rule as the data show it: active = normalized growth mostly below about 0.91 (no sharp cut-off); inconclusive = no clear call, values can overlap the other calls; inactive = mostly above about 0.92. The list shows a part of the results.
Experiment: chemical genetic growth profiling, strain panel (AID 1159580);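 also: tested at 20 µM; growth read once vehicle control cultures reached saturation at 30 °C; 1 = growth at the plate median or of vehicle wells; lower values mean less growth of the strain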
Settings: growth OD
[1] = S. cerevisiae deletion strains, locus YHR030C, strain SLT2, active compounds read low
[2] = S. cerevisiae deletion strains, locus YHR079C, strain IRE1, active compounds read low
[3] = S. cerevisiae deletion strains, locus YJL095W, strain BCK1, active compounds read low
[4] = S. cerevisiae deletion strains, locus YJR066W, strain TOR1, active compounds read low
[5] = S. cerevisiae deletion strains, locus YLR113W, strain HOG1, active compounds read low
[6] = S. cerevisiae deletion strains, locus YNL183C, strain NPR1, active compounds read low
[7] = S. cerevisiae deletion strains, locus YOR231W, strain MKK1, active compounds read low
[8] = S. cerevisiae deletion strains, locus YPL256C, strain CLN2, active compounds read low
[9] = S. cerevisiae deletion strains, locus YAL013W, strain DEP1, active compounds read low
[10] = S. cerevisiae deletion strains, locus YBR229C, strain ROT2, active compounds read low
[11] = S. cerevisiae deletion strains, locus YCL061C, strain MRC1, active compounds read low
[12] = S. cerevisiae deletion strains, locus YDL101C, strain DUN1, active compounds read low
[13] = S. cerevisiae deletion strains, locus YDR150W, strain NUM1, active compounds read low
[14] = S. cerevisiae deletion strains, locus YEL061C, strain CIN8, active compounds read low
[15] = S. cerevisiae deletion strains, locus YGR078C, strain PAC10, active compounds read low
[16] = S. cerevisiae deletion strains, locus YHR087W, strain rtc3, active compounds read low
[17] = S. cerevisiae deletion strains, locus YJR043C, strain POL32, active compounds read low
[18] = S. cerevisiae deletion strains, locus YJR075W, strain HOC1, active compounds read low
[19] = S. cerevisiae deletion strains, locus YLR039C, strain RIC1, active compounds read low
[20] = S. cerevisiae deletion strains, locus YLR058C, strain SHM2 (second series), active compounds read low
[21] = S. cerevisiae deletion strains, locus YLR085C, strain ARP6, active compounds read low
[22] = S. cerevisiae deletion strains, locus YLR262C, strain YPT6, active compounds read low
[23] = S. cerevisiae deletion strains, locus YML094W, strain GIM5, active compounds read low
[24] = S. cerevisiae deletion strains, locus YMR219W, strain ESC1, active compounds read low
[25] = S. cerevisiae deletion strains, locus YMR263W, strain SAP30, active compounds read low
[26] = S. cerevisiae deletion strains, locus YMR307W, strain GAS1, active compounds read low
[27] = S. cerevisiae deletion strains, locus YNL153C, strain GIM3, active compounds read low
[28] = S. cerevisiae deletion strains, locus YNL298W, strain CLA4 (second series), active compounds read low
[29] = S. cerevisiae deletion strains, locus YNL322C, strain KRE1, active compounds read low
[30] = S. cerevisiae deletion strains, locus YNR030W, strain Alg12, active compounds read low
[31] = S. cerevisiae deletion strains, locus YPL055C, strain LGE1, active compounds read low
[32] = S. cerevisiae deletion strains, locus YPL241C, strain CIN2, active compounds read low
[33] = S. cerevisiae deletion strains, locus YPR135W, strain CTF4, active compounds read low
[34] = S. cerevisiae strains, strain wild type, active compounds read low

Measured: normalized growth

CC(=O)N[C@@H]1[C@@H](O)[C@H](O)[C@@H](CO)O[C@H]1O
inactive: [1] 0.993 | [2] 0.975 | [3] 0.995 | [4] 0.917 | [5] 0.993 | [6] 0.898 | [7] 0.99 | [8] 0.967

Cc1ccc(S(=O)(=O)/C(C#N)=N\O)cc1
inactive: [9] 0.989 | [10] 0.999 | [11] 1.01 | [12] 1.01 | [13] 1.02 | [14] 0.985 | [15] 0.997 | S. cerevisiae deletion strains, locus YGR229C, strain SMI1, active compounds read low 0.988 | [1] 0.948 | [16] 0.979 | S. cerevisiae deletion strains, locus YJL187C, strain SWE1, active compounds read low 0.987 | [17] 0.977 | [18] 1.03 | [19] 0.98 | [20] 0.997 | [21] 1.04 | [22] 0.984 | [23] 1.02 | [24] 1 | [25] 0.932 | [26] 1.12 | [27] 0.989 | [28] 0.977 | [29] 0.993 | [30] 0.998 | [31] 1.11 | [32] 1.02 | [33] 0.906 | [34] 0.971

Cc1ccc(/C(C#N)=C2C=C/C(=N/O)C(Cl)=C\2Cl)cc1
inactive: [9] 0.953 | [10] 0.961 | [11] 0.965 | [12] 0.983 | [13] 0.963 | [14] 0.959 | [15] 0.975 | [16] 1 | [17] 1.01 | [18] 1 | [19] 0.865 | [20] 0.999 | [21] 0.825 | [23] 0.973 | [24] 0.991 | [25] 0.984 | [26] 0.721 | [27] 0.962 | [28] 0.885 | [29] 0.98 | [31] 0.949 | [32] 0.952 | [33] 0.681 | [34] 0.929
active: [1] 0.631 | [22] 0.816 | [30] 0.877

COc1ccc(/C(C#N)=C2C=C/C(=N/O)C(Cl)=C\2)cc1
inactive: S. cerevisiae deletion strains, locus YAR019C, strain CDC15, active compounds read low 0.972 | S. cerevisiae deletion strains, locus YBL105C, strain PKC1, active compounds read low 0.975 | S. cerevisiae deletion strains, locus YBR135W, strain CKS1, active compounds read low 0.959 | S. cerevisiae deletion strains, locus YBR136W, strain MEC1, active compounds read low 0.954 | S. cerevisiae deletion strains, locus YBR160W, strain CDC28, active compounds read low 0.976 | S. cerevisiae deletion strains, locus YDL017W, strain CDC7, active compounds read low 0.984 | S. cerevisiae deletion strains, locus YDL028C, strain MPS1, active compounds read low 0.976 | [12] 0.971 | S. cerevisiae deletion strains, locus YDL108W, strain KIN28, active compounds read low 0.969 | S. cerevisiae deletion strains, locus YDL132W, strain cdc53, active compounds read low 0.948 | S. cerevisiae deletion strains, locus YDL214C, strain PRR2, active compounds read low 0.918 | S. cerevisiae deletion strains, locus YDR052C, strain DBF4, active compounds read low 0.966 | S. cerevisiae deletion strains, locus YDR054C, strain cdc34, active compounds read low 0.958 | S. cerevisiae deletion strains, locus YDR226W, strain ADK1, active compounds read low 0.955 | S. cerevisiae deletion strains, locus YDR477W, strain SNF1, active compounds read low 0.898 | S. cerevisiae deletion strains, locus YER123W, strain YCK3, active compounds read low 0.898 | S. cerevisiae deletion strains, locus YER133W, strain GLC7, active compounds read low 0.906 | S. cerevisiae deletion strains, locus YFL009W, strain cdc4, active compounds read low 0.962 | S. cerevisiae deletion strains, locus YFL029C, strain CAK1, active compounds read low 0.965 | S. cerevisiae deletion strains, locus YFR003C, strain YPI1, active compounds read low 0.97 | S. cerevisiae deletion strains, locus YFR019W, strain FAB1, active compounds read low 0.949 | S. cerevisiae deletion strains, locus YFR028C, strain CDC14, active compounds read low 0.948 | S. cerevisiae deletion strains, locus YGR040W, strain KSS1, active compounds read low 0.864 | S. cerevisiae deletion strains, locus YGR052W, strain FMP48, active compounds read low 0.925 | S. cerevisiae deletion strains, locus YGR092W, strain DBF2, active compounds read low 0.822 | [1] 0.879 | [2] 0.996 | S. cerevisiae deletion strains, locus YHR082C, strain KSP1, active compounds read low 0.937 | S. cerevisiae deletion strains, locus YHR205W, strain SCH9, active compounds read low 0.775 | S. cerevisiae deletion strains, locus YIL147C, strain SLN1, active compounds read low 0.968 | [3] 0.842 | S. cerevisiae deletion strains, locus YJL128C, strain PBS2, active compounds read low 0.942 | S. cerevisiae deletion strains, locus YJL157C, strain FAR1, active compounds read low 0.926 | S. cerevisiae deletion strains, locus YJR016C, strain ILV3, active compounds read low 0.954 | S. cerevisiae deletion strains, locus YJR066W, strain TOR1 (second series), active compounds read low 0.85 | [4] 0.887 | S. cerevisiae deletion strains, locus YKL048C, strain ELM1, active compounds read low 0.929 | S. cerevisiae deletion strains, locus YKL067W, strain YNK1, active compounds read low 0.932 | S. cerevisiae deletion strains, locus YKL101W, strain HSL1, active compounds read low 0.893 | S. cerevisiae deletion strains, locus YKL193C, strain SDS22, active compounds read low 0.964 | S. cerevisiae deletion strains, locus YKL203C, strain TOR2, active compounds read low 0.866 | S. cerevisiae deletion strains, locus YLR133W, strain CKI1, active compounds read low 0.913 | S. cerevisiae deletion strains, locus YLR403W, strain SFP1, active compounds read low 0.866 | S. cerevisiae deletion strains, locus YML070W, strain DAK1, active compounds read low 0.915 | S. cerevisiae deletion strains, locus YMR001C, strain CDC5, active compounds read low 0.959 | S. cerevisiae deletion strains, locus YMR205C, strain PFK2 (second series), active compounds read low 0.941 | S. cerevisiae deletion strains, locus YMR277W, strain FCP1, active compounds read low 0.967 | S. cerevisiae deletion strains, locus YNL006W, strain LST8, active compounds read low 0.985 | S. cerevisiae deletion strains, locus YNL020C, strain ARK1, active compounds read low 0.922 | S. cerevisiae deletion strains, locus YNL161W, strain CBK1, active compounds read low 0.973 | [6] 0.862 | S. cerevisiae deletion strains, locus YNL207W, strain RIO2, active compounds read low 0.961 | S. cerevisiae deletion strains, locus YNL222W, strain SSU72, active compounds read low 0.971 | S. cerevisiae deletion strains, locus YNL307C, strain MCK1 (second series), active compounds read low 0.874 | S. cerevisiae deletion strains, locus YOL078W, strain AVO1, active compounds read low 0.958 | S. cerevisiae deletion strains, locus YOL136C, strain PFK27, active compounds read low 0.894 | S. cerevisiae deletion strains, locus YOR061W, strain CKA2, active compounds read low 0.903 | S. cerevisiae deletion strains, locus YOR119C, strain RIO1, active compounds read low 0.87 | [7] 0.905 | S. cerevisiae deletion strains, locus YOR329C, strain SCD5, active compounds read low 0.985 | S. cerevisiae deletion strains, locus YPL031C, strain PHO85, active compounds read low 0.854 | S. cerevisiae deletion strains, locus YPL153C, strain RAD53, active compounds read low 0.899 | S. cerevisiae deletion strains, locus YPL204W, strain HRR25, active compounds read low 0.864 | S. cerevisiae deletion strains, locus YPL209C, strain IPL1, active compounds read low 0.977 | [8] 0.967 | S. cerevisiae deletion strains, locus YPR025C, strain CCL1, active compounds read low 0.977 | S. cerevisiae deletion strains, locus YPR106W, strain ISR1, active compounds read low 0.96 | S. cerevisiae deletion strains, locus YPR111W, strain DBF20, active compounds read low 0.942 | S. cerevisiae deletion strains, strain NNK1, active compounds read low 0.979 | S. cerevisiae deletion strains, strain TSCII, active compounds read low 0.959
active: [5] 0.851

Reference: PubChem BioAssay AID1159580 (chemical genetic matrix, 2015)
